Among the test systems are T-47D breast; BT-549 breast; MDA-MB-435 melanoma; SW-620 colon; MCF7 breast; HCT-116 colon; HCC-2998 colon; KM12 colon; MDA-MB-468 breast.
Holding throughout (test): NCI-60 one-dose screen, 48 h (100 = growth as untreated, 0 = no growth, -100 = all killed)
Common to all, as to details: 10 µM

Compounds without any hit were thinned out: in the full panel of roughly 83,000, 20% have a hit.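 Growth was measured after 48 h exposure to one concentration of compound in 96-well plates. Values under 10 count as active.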 Unmarked numbers belong to inactive results. Activity calls are given as the source filed them.

For `COc1cnc2c(c1)C(=O)c1c-2n(CCCNC(C)C)c(=O)c2cc(OC)c(OC)cc12`, the growth is 36.2% in the assay on T-47D breast; 56.4% with BT-549 breast; 44% in the assay on MDA-MB-435 melanoma; -24.9% (active) in the assay with SW-620 colon; 11.8% in the assay with MCF7 breast; 25.5% in the assay on HCT-116 colon. Besides, the growth with HCC-2998 colon is 48.9%; in the assay with KM12 colon, 29.5%; with MDA-MB-468 breast, 8.82% (active).
For `O=C(c1ccc(Cl)cc1)C1[C@H](c2ccccc2Br)[C@@H](c2ccccc2)NC12C(=O)Nc1ccccc12` (stereo partly specified), the growth is 48.6% in the assay on T-47D breast; 48% with BT-549 breast; -47.3% (active) in the assay with MDA-MB-435 melanoma; 5.99% (active) in the assay with SW-620 colon; -4.27% (active) in the assay with MCF7 breast; 16.3% in the assay with HCT-116 colon. The growth was 7.29% (active) in the assay on HCC-2998 colon, 15.2% with KM12 colon and -45.9% (active) in the assay with MDA-MB-468 breast.
For `CCCn1c(O)c(N=Nc2nc(-c3cc4ccccc4oc3=O)cs2)c2cc(Br)ccc21`, the growth in the assay with T-47D breast is 98.8%; in the assay on BT-549 breast, 113%; in the assay on MDA-MB-435 melanoma, 105%; in the assay with SW-620 colon, 106%; in the assay with MCF7 breast, 90.4%; with HCT-116 colon, 101%. Further, the growth in the assay with HCC-2998 colon was 99.1%; in the assay on KM12 colon, 106%; with MDA-MB-468 breast, 94.8%.
Consider `CN1CCN(c2ccc(C(=O)/C=C/c3ccc(OC(F)F)cc3)cc2)CC1`, for which the growth is 55% in the assay on T-47D breast; 19.2% in the assay on BT-549 breast; -37.3% (active) in the assay on MDA-MB-435 melanoma; -32.8% (active) with SW-620 colon; -71.7% (active) in the assay with MCF7 breast; -62.5% (active) with HCT-116 colon. The growth with HCC-2998 colon is -48.9% (active); in the assay with KM12 colon, 6.74% (active); with MDA-MB-468 breast, -60.7% (active).
With `CN1CCN(c2ccc(Nc3nc(NCCCNC(=O)C4CCCCC4)c4sccc4n3)cc2)CC1`, the growth with T-47D breast is 36.6%; with BT-549 breast, 69.1%; with MDA-MB-435 melanoma, 34%; in the assay on SW-620 colon it was 40%; in the assay with MCF7 breast, 23.1%; in the assay with HCT-116 colon it was 30.8%. In addition, the figures for the growth with HCC-2998 colon, in the assay with KM12 colon and with MDA-MB-468 breast were 59.5%, 63.7% and 49.1%, respectively.
In the case of `Cc1ccc(-c2cc(C(=O)N=Nc3c(O)[nH]c4ccc(Br)cc34)c3ccccc3n2)cc1`, the growth with T-47D breast is 75.2%; in the assay on BT-549 breast it was 86.3%; with MDA-MB-435 melanoma, 45.1%; with SW-620 colon it was 34.1%; in the assay on MCF7 breast, 28.5%; in the assay on HCT-116 colon, 27.4%. Further, the growth in the assay with HCC-2998 colon was 45.5%; in the assay with KM12 colon, 49.1%; in the assay with MDA-MB-468 breast it was 31.2%.
With `Cc1ccc(C(=O)N/C(=C2/OCCN2C)[P+](c2ccccc2)(c2ccccc2)c2ccccc2)cc1`, the growth with T-47D breast was 55.3%; in the assay with BT-549 breast, 86.8%; in the assay on MDA-MB-435 melanoma, 54.4%; in the assay on SW-620 colon it was 84.1%; with MCF7 breast it was 56.4%; in the assay on HCT-116 colon, 57.9%. Besides, the figures for the growth in the assay on HCC-2998 colon, with KM12 colon and in the assay with MDA-MB-468 breast were 75.1%, 55.4% and -13.3% (active), respectively.
On to `Cc1ccc2nc(-c3ccc(-c4nnc(SCC(=O)Nc5ccc(Cl)cc5)o4)cc3)[nH]c2c1`, for which the growth in the assay on T-47D breast was 65.1%; in the assay with BT-549 breast, 65.9%; with MDA-MB-435 melanoma, 49.1%; in the assay on SW-620 colon it was 3.49% (active); in the assay with MCF7 breast, -16.1% (active); in the assay with HCT-116 colon it was 9.37% (active). Further, the growth in the assay with HCC-2998 colon is 67.5%; in the assay with KM12 colon, 50.8%; with MDA-MB-468 breast, 46.8%.
Turning to `CCCCSc1nc(Nc2ccc(/C(C)=N/NC(N)=S)cc2)c(C#N)c(-c2ccc(F)cc2)n1`, the growth is 46.8% with T-47D breast; 31.5% in the assay with BT-549 breast; 78.6% in the assay on MDA-MB-435 melanoma; 67.7% with SW-620 colon; 41.3% with MCF7 breast; 36.3% with HCT-116 colon. Besides, the growth is 66.9% in the assay on HCC-2998 colon, 60.2% with KM12 colon and -1.25% (active) in the assay with MDA-MB-468 breast.
As for `C#CCNC(=O)[C@]12CCC(C)(C)C[C@H]1C1=CC[C@@H]3[C@@](C)(CCC#N)[C@H](C(=C)C)CC[C@@]3(C)[C@]1(C)CC2`, the growth with T-47D breast is 28%; in the assay with BT-549 breast it was 75.6%; with MDA-MB-435 melanoma, 72.2%; with SW-620 colon, 74.1%; in the assay with MCF7 breast it was 34%; in the assay on HCT-116 colon, 27.2%. In addition, the figures for the growth in the assay with HCC-2998 colon, with KM12 colon and in the assay on MDA-MB-468 breast were 75.4%, 54.8% and 34.7%, respectively.
Turning to `CCOC(=O)c1c(CSc2ccccc2)n(C)c2cc(CN(C)C)c(O)c(CN(C)C)c12`, the growth in the assay on T-47D breast is 50.2%; in the assay on BT-549 breast, 63.7%; in the assay with MDA-MB-435 melanoma, 54%; in the assay with SW-620 colon it was 23.1%; in the assay with MCF7 breast, 3.06% (active); in the assay on HCT-116 colon, 10.9%. Also, the growth is 12.1% in the assay on HCC-2998 colon, 40.4% in the assay on KM12 colon and -4.94% (active) with MDA-MB-468 breast.
As to `CC(=C(c1ccc(OCCN2CCCCCC2)cc1)c1ccc(OCCN2CCCCCC2)cc1)c1ccc(Cl)cc1`, the growth in the assay with T-47D breast is -58.8% (active); in the assay on BT-549 breast it was -65.5% (active); in the assay with MDA-MB-435 melanoma, -100% (active); in the assay on SW-620 colon, -61.1% (active); in the assay with MCF7 breast it was -79.6% (active); in the assay with HCT-116 colon, -61.9% (active). Also, the values for the growth in the assay with HCC-2998 colon, with KM12 colon and with MDA-MB-468 breast were -97.8% (active), -73% (active) and -91.6% (active), respectively.
As for `O=C(NCCCCCCCCCC[P+](c1ccccc1)(c1ccccc1)c1ccccc1)c1ccc(-n2nc(-c3ccccc3O)nc2-c2ccccc2O)cc1`, the growth is -51.9% (active) in the assay on T-47D breast; -87.4% (active) in the assay on BT-549 breast; -81.3% (active) with MDA-MB-435 melanoma; -60.9% (active) in the assay with SW-620 colon; -87% (active) in the assay on MCF7 breast; -79.4% (active) in the assay with HCT-116 colon. Also, the figures for the growth in the assay on HCC-2998 colon, in the assay with KM12 colon and in the assay on MDA-MB-468 breast were -99.5% (active), -27.1% (active) and -87.7% (active), respectively.
With `O=C1NC(=NC23CC4CC(CC(C4)C2)C3)N/C1=C\c1ccc2ncoc2c1`, the growth is -0.573% (active) in the assay with T-47D breast; -20.6% (active) with BT-549 breast; 16.8% with MDA-MB-435 melanoma; 9.67% (active) in the assay on SW-620 colon; 1.42% (active) in the assay with MCF7 breast; 27.6% in the assay with HCT-116 colon. For the same compound, the growth with HCC-2998 colon is -5.81% (active); with KM12 colon, 4.28% (active); in the assay with MDA-MB-468 breast, -60% (active).

The record behind these values is PubChem BioAssay (NCI).
